In the library only some 21% were active in any assay of this set; here they are far more common.
Cycloheximide cs – affects cycloheximide protein synthesis inhibition readout, counter-screen; cell reporter, cycloheximide protein synthesis inhibition counterscreen; max response, %; 300,000 compounds, 12% hits; AID 2314; in the data active = max response mostly above about 13%, no sharp cut-off; inactive = mostly below about 14%; also: read at 38.3 µM for the half of the compounds with a filed dose; 0% is about no effect
Shiga inhibitor – inhibitors of Shiga toxin in Vero cells | Vero cells, Shiga toxin protein synthesis inhibition reporter | inhibition, % at 38.7 µM | 290,000 compounds, 9.2% hits; in the data active = inhibition mostly above about 28%, no sharp cut-off; inactive = mostly below about 43%; also: 0% is about no effect
Pf growth 96h – P. falciparum growth inhibition at 96 hour, primary screen for plastid delayed-death inhibitors; Potency, µM (top dose mostly 28.7 µM), inactives show at the top dose activity change, negative = inhibition, usual class: inhibitors; 320,000 compounds, 6.9% hits; AID 504834; P. falciparum luciferase reporter growth, 96 h; also: potency is read from the fitted curve at half-maximal effect; % is scaled to controls: 0 for no effect and ±100 for the full control effect
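Plates of compound plus infected erythrocytes (2% hematocrit, 0.05% parasitemia final) incubate 96 hours, 37 C, 5% CO2. Detection reagent added; reduced luminescence from the parasites' luciferase reporter flags inhibition.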
Pf growth 48h – inhibits P. falciparum growth in the first generation, 48 h. AID 504832. 310,000 compounds, 5.9% hits. P. falciparum luciferase growth in erythrocytes, 48 h. Potency, µM (series often up to 28.7 µM), for inactives: at the highest dose activity change, negative = inhibition, actives largely listed as inhibitors; also: potency is read from the fitted curve at half-maximal effect; % is scaled to controls: 0 for no effect and ±100 for the full control effect
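Firefly luciferase activity from engineered P. falciparum reports growth; inhibitors lower the luminescent signal. Cultures contained 2% hematocrit erythrocytes at 0.1% final parasitemia.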
HCV inh – HCV inhibition | Huh7.5.1 HCVcc-Cre infection, luciferase reporter, 44 h | Potency, µM (doses to about 41.8 µM), inactives show at the top dose activity change, negative = inhibition, hits mostly inhibitors | 340,000 compounds, 3.4% hits | AID 651820; also: potency is read from the fitted curve at half-maximal effect; % is scaled to controls: 0 for no effect and ±100 for the full control effect
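A cell-based infection assay in which seeded cells (1,000 per well) receive test compound after 4 h, are inoculated with HCVcc-Cre at approximately 0.5 moi, and are incubated 44 h before luminescence detection.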
HCMV inh – blocks human cytomegalovirus replication | HFF cells, HCMV-luciferase reporter, 72 h; active compounds read low | activity change, negative = inhibition, % at 57.5 µM | 410,000 compounds, 4.5% hits | AID 1259415; in the data active = activity change below about -60%; inconclusive = no clear call, values can overlap the other calls; inactive = above about -39%; also: % is scaled to controls: 0 for no effect and ±100 for the full control effect
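Compounds were evaluated in HFFs infected with an HCMV luciferase reporter virus (MOI 1 PFU/cell). Luciferase in lysates collected 72 h post infection served as the replication measure.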
Active calls of the source: *; u = inconclusive; x = not tested or not shown; ! = not active in a repeat; [ ] = remark or other dose. Unless noted, calls follow the shape of the dose curve; as a rule, active = well fitted inhibition curve with a large enough effect; inconclusive = small, poorly fitted or top-dose-only effect, or another doubt; inactive = no such curve, though single readings can be large or run the other way.

SMILES | Cycloheximide cs | Shiga inhibitor | Pf growth 96h | Pf growth 48h | HCV inh | HCMV inh
COc1ccc(-n2ncc(Cl)c(Cl)c2=O)cc1 | 1 | 32 | 34% | 11% | 3.5µM* | -101*
O=C(NC1CCCCC1)c1ccccc1NC(=S)NC(=O)C1CCC1 | -5 | 36 | u | 0% | 3% | -62*
COc1cccc(NC(=S)N2CCC(c3ccc(C)cc3)C2)c1 (stereo unspecified) | 30* | 82* | 12% | 18% | -17% | 53
Clc1ccccc1/C=C/c1nc(-c2ccccn2)no1 | -1 | -16 | 67% | 2.1µM* | -27% | u
COc1cccc(/C=N/n2c(-c3ccco3)nc3ccccc3c2=O)c1 | 54* | 145* | x | 30% | u | -64*
O=C(NC(=S)NCc1ccccc1)c1ccc2c(c1)OCO2 | 19* | -52 | -5% | 43% | 9% | 41
O=C(CCC(=O)c1ccccc1)Nc1ccc(C(=O)O)cc1 | -1 | 8 | -25% | 6% | 13% | -25
Cc1ccc(/C=N/NC(=O)c2cc(-c3ccccc3)nc3ccccc23)o1 | 12 | 3 | -20% | -17% | -17% | -33
CCCCCCCCCCCCCCCC[n+]1ccc(C(N)=O)cc1 | -2 | -18 | 11% | u | 7% | -86*
COc1ccc(C2SCC(=O)N2Cc2ccccc2)cc1 (stereo unspecified) | 1 | -11 | 10% | 14% | -1% | -2
CC(C)(C)C(=O)Nc1ccccc1C(=O)OCC(=O)c1ccc2c(c1)OCCO2 | 69* | 78* | -20% | -3% | u | -37
CCOC(=O)CS(=O)(=O)c1ccccc1 | -3 | -3 | 2% | 2.9µM* | 2% | 43
O=C(Cc1ccccc1)NN=C1CCCC1 | x | x | x | x | 2% | -12
COc1ccc(/C=N/NC(=O)c2cccc([N+](=O)[O-])c2)c2ccccc12 | 6 | -6 | 299% | u | u | -27
O=C(Nc1ccccc1)Oc1ccccc1 | 7 | -2 | x | 31% | 15% | 8
O=C(NCC1CCCN(Cc2ccccc2F)C1)c1cccc(C(F)(F)F)c1 (stereo unspecified) | -2 | 9 | 12µM* | -5% | 11µM* | u
Cc1ccccc1NC(=O)COc1ccccc1C | 16* | 27 | -2% | u | -16% | 23
c1ccc(CCc2ccccc2-c2nc(-c3ccccn3)no2)cc1 | 20 | 26 | x | u | u | -9
COc1ccc([C@@H]2[C@@H](C(=O)N3CCOCC3)CC(=O)N2C(=O)Nc2ccc(C)c(Cl)c2)cc1 | x | x | x | x | x | 11
Cn1cc(/C=N/n2cnc3scc(-c4ccc(Cl)cc4)c3c2=O)c2ccccc21 | 1 | -5 | u | 15% | 5.6µM* | u
O=C(C1COc2ccccc2O1)N(Cc1cccnc1)c1nc2ccc(Cl)cc2s1 (stereo unspecified) | x | x | x | x | x | 5
Cc1cccc(-n2c(-c3ccco3)nc3ccccc3c2=O)c1C | 3 | -5 | u | -19% | 10% | -76*
COc1ccc(NC(=O)c2c(OC)cccc2OC)c(OC)c1 | -5 | -19 | u | 4.7µM* | u | -18
C#CCOCCOCCOCCNc1nc(N2CCN(C(=O)Cn3cc(CC(C)O)nn3)CC2)nc(N2CCN(C(=O)[C@H](C)n3cc(CCC(=O)O)nn3)CC2)n1 (stereo partly specified) | x | x | x | x | -5%[8.37 µM] | 5
Cc1cc2nc(-c3cc(N4CCOCC4)ccc3[N+](=O)[O-])ccn2n1 | -10 | -5 | 19% | -1% | u | -4
SMILES | Cycloheximide cs | Shiga inhibitor | Pf growth 96h | Pf growth 48h | HCV inh | HCMV inh
CC(C)(C)n1nnnc1C(C1CC1)N1C(=O)C(=O)c2ccccc21 (stereo unspecified) | x | x | x | x | x | -77*
COCCCNc1nnc(Cc2ccc(Cl)cc2)c(=O)[nH]1 | -3 | 1 | u | x | -2% | -75*
COc1ccc([C@@H]2COc3c(ccc4c3C=CC(C)(C)O4)C2)c(OC)c1 | x | x | x | x | 41% | -1
COc1ccc(Cc2nc3ccc(C(=O)NCC(C)(C)OC)cc3o2)cc1 | 34* | 96* | 103% | -13% | -3% | 32
COc1cc(OC)c(OC)cc1CN1CCc2nc(N3CCN(c4ncccn4)CC3)ncc2C1 | x | x | x | x | x | -71*
Cc1cc(C)nc(NS(=O)(=O)c2ccc(N/C=C/C(=O)c3ccc(Cl)c(Cl)c3)cc2)n1 | -5 | -3 | 33% | 5% | 8% | 19
Cc1ccc(C)c(Sc2ccc(NC(=O)CCl)cc2)c1 | -1 | -14 | u | u | u | 8
O=C1C(=O)c2c(C(=O)c3ccccc3)coc2-c2ccccc21 | 11 | -19 | u | x | 11µM* | -93*
CCOCCCn1c(SCC(=O)Nc2ccc(C(C)C)cc2)nc2c(sc3ccccc32)c1=O | x | x | x | x | x | 11
O=c1c2ccccc2nc(/C=C/c2ccc(O)cc2)n1-c1ccc(O)cc1 | 0 | -4 | -3% | u | u | -19
c1ccc(-c2csc3nnc(SCc4ccc5c(c4)OCCO5)n23)cc1 | -2 | 4 | x | -30% | u | -18
CCC(=O)NC(c1ccc(Cl)cc1Cl)c1ccc2cccnc2c1O (stereo unspecified) | 11 | x | 139% | 2.9µM* | 2.5µM* | -103*
O=C(CCCN1C(=O)/C(=C\c2cccs2)SC1=S)Nc1cccc(C(=O)O)c1 | -3 | 32 | -25% | -20% | -3% | u
COc1ccc(CCNS(=O)(=O)c2cc(C(=O)O)c(Cl)cc2Cl)cc1 | -6 | 6 | -40%[1.15 µM] | -31%[1.15 µM] | -3% | -5
COC(=O)c1[nH]c2ccccc2c1NC(=O)C(C)N1CCN(C(=O)c2ccco2)CC1 (stereo unspecified) | 2 | -12 | 10µM* | u | 12% | 68
CCOC(=O)N1CCC(NC(=O)c2cc3c(C)nc4ccccc4c3o2)CC1 | -1 | -5 | -24% | x | u | u
Cc1cc(F)ccc1NCC(=O)Nc1ccc(Br)cc1C | 5 | -7 | -24% | -5% | -21% | 12
c1ccc(-c2noc(-c3ccncc3)n2)nc1 | 34* | 69 | 169% | 135% | 13% | 16
Cc1cc(C)n2ncc(C(=O)NCc3cccnc3)c2n1 | 11 | 11 | 2.3µM* | 11% | -1% | 24
C[C@H]1COC(=O)[C@@H](Cc2ccc(F)cc2)C/C=C\C[C@@H](CC(=O)NCCO)C(=O)N1 | x | x | x | x | 3.5µM* | -5
COC(=O)/C(=C\c1ccc(O)cc1)c1nc2ccccc2[nH]1 | 35* | 60* | 158% | 38% | -9% | 29
COc1ccc(-n2cnc3cc(NS(=O)(=O)c4ccccc4)ccc32)cc1 | 21* | 37* | u | u | u | -3

Screens deposited in PubChem BioAssay by National Center for Advancing Translational Sciences (NCATS).
